Assay results published in PubChem BioAssay AID1159580 (chemical genetic matrix, 2015).
Several values for one entry are separate records, joined by “and”; a condition that tells them apart may be missing. Equal values may be shown once. The whole screen tested about 5,500 compounds, of which about 2,000 (36%) were called active. Not shown: some 18% with an inconclusive outcome. Rule as the data show it: active = normalized growth mostly below about 0.91 (no sharp cut-off); inconclusive = no clear call, values can overlap the other calls; inactive = mostly above about 0.92. Some of the results follow.

Assay: chemical genetic growth profiling, strain panel (AID 1159580);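 also: tested at 20 µM; growth read once vehicle control cultures reached saturation at 30 °C; 1 = growth at the plate median or of vehicle wells; lower values mean less growth of the strain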
Details: growth OD

Measured: normalized growth

CN1CCN(CC(=O)N2c3ccccc3C(=O)Nc3cccnc32)CC1
inactive: S. cerevisiae deletion strains, locus YJR075W, strain HOC1, stronger effect = lower value 1.01 and 0.992 | S. cerevisiae deletion strains, locus YKL009W, strain mrt4, stronger effect = lower value 0.998 | S. cerevisiae deletion strains, locus YKL068W, stronger effect = lower value 1 | S. cerevisiae deletion strains, locus YKL085W, strain MDH1 (second series), stronger effect = lower value 1.02 | S. cerevisiae deletion strains, locus YKL085W, strain MDH1, stronger effect = lower value 1.02 | S. cerevisiae deletion strains, locus YKL160W, strain elf1, stronger effect = lower value 1.01 | S. cerevisiae deletion strains, locus YKL190W, strain CNB1, stronger effect = lower value 1.01 | S. cerevisiae deletion strains, locus YKR001C, strain vps1, stronger effect = lower value 1.01 | S. cerevisiae deletion strains, locus YKR026C, strain gcn3, stronger effect = lower value 1.01 | S. cerevisiae deletion strains, locus YKR091W, strain srl3, stronger effect = lower value 1 | S. cerevisiae deletion strains, locus YLL001W, strain dnm1, stronger effect = lower value 1.01 | S. cerevisiae deletion strains, locus YLL026W, stronger effect = lower value 1.02 | S. cerevisiae deletion strains, locus YLL041C, strain sdh2, stronger effect = lower value 1.01 | S. cerevisiae deletion strains, locus YLR027C, strain aat2, stronger effect = lower value 1 | S. cerevisiae deletion strains, locus YLR039C, strain RIC1, stronger effect = lower value 1.04 | S. cerevisiae deletion strains, locus YLR058C, strain SHM2, stronger effect = lower value 1.02 | S. cerevisiae deletion strains, locus YLR102C, strain apc9, stronger effect = lower value 1.02 | S. cerevisiae deletion strains, locus YLR113W, strain HOG1, stronger effect = lower value 0.989 | S. cerevisiae deletion strains, locus YLR221C, strain rsa3, stronger effect = lower value 1.01 | S. cerevisiae deletion strains, locus YLR258W, strain gsy2, stronger effect = lower value 1.02 | S. cerevisiae deletion strains, locus YLR262C, strain YPT6 (second series), stronger effect = lower value 0.992 | S. cerevisiae deletion strains, locus YLR262C, strain YPT6, stronger effect = lower value 1.04 | S. cerevisiae deletion strains, locus YLR268W, strain sec22, stronger effect = lower value 1.03 | S. cerevisiae deletion strains, locus YLR320W, strain mms22, stronger effect = lower value 1.02 | S. cerevisiae deletion strains, locus YLR330W, strain CHS5, stronger effect = lower value 1.01 | S. cerevisiae deletion strains, locus YLR342W, strain FKS1 (second series), stronger effect = lower value 1.05 | S. cerevisiae deletion strains, locus YLR342W, strain FKS1, stronger effect = lower value 1.01 | S. cerevisiae deletion strains, locus YLR357W, strain rsc2, stronger effect = lower value 1.05 | S. cerevisiae deletion strains, locus YLR370C, strain arc18, stronger effect = lower value 1.03 | S. cerevisiae deletion strains, locus YLR371W, strain rom2, stronger effect = lower value 1.03 | S. cerevisiae deletion strains, locus YLR384C, strain iki3, stronger effect = lower value 1.02 | S. cerevisiae deletion strains, locus YLR418C, strain cdc73, stronger effect = lower value 1.05 | S. cerevisiae deletion strains, locus YML016C, strain PPZ1, stronger effect = lower value 1.01 | S. cerevisiae deletion strains, locus YML032C, strain rad52, stronger effect = lower value 1.01 | S. cerevisiae deletion strains, locus YML120C, strain ndi1, stronger effect = lower value 1 | S. cerevisiae deletion strains, locus YML124C, strain tub3, stronger effect = lower value 1.02 | S. cerevisiae deletion strains, locus YMR058W, strain fet3, stronger effect = lower value 1.04 | S. cerevisiae deletion strains, locus YMR078C, strain ctf18, stronger effect = lower value 1.01 | S. cerevisiae deletion strains, locus YMR125W, strain sto1, stronger effect = lower value 1.01 | S. cerevisiae deletion strains, locus YMR129W, stronger effect = lower value 1.02 | S. cerevisiae deletion strains, locus YMR205C, strain PFK2, stronger effect = lower value 1.04 | S. cerevisiae deletion strains, locus YMR223W, strain ubp8, stronger effect = lower value 1.01 | S. cerevisiae deletion strains, locus YMR231W, strain pep5, stronger effect = lower value 1.02 | S. cerevisiae deletion strains, locus YMR263W, strain SAP30, stronger effect = lower value 1.01 | S. cerevisiae deletion strains, locus YMR307W, strain GAS1, stronger effect = lower value 1.07 | S. cerevisiae deletion strains, locus YNL067W, strain RPL9B, stronger effect = lower value 1.01 | S. cerevisiae deletion strains, locus YNL071W, strain lat1, stronger effect = lower value 1.03 | S. cerevisiae deletion strains, locus YNL128W, strain TEP1, stronger effect = lower value 1.03 | S. cerevisiae deletion strains, locus YNL153C, strain GIM3, stronger effect = lower value 1.01 | S. cerevisiae deletion strains, locus YNL175C, strain NOP13, stronger effect = lower value 0.985 | S. cerevisiae deletion strains, locus YNL183C, strain NPR1, stronger effect = lower value 0.938 | S. cerevisiae deletion strains, locus YNL197C, strain WHI3, stronger effect = lower value 0.982 | S. cerevisiae deletion strains, locus YNL209W, strain ssb2, stronger effect = lower value 1.02 | S. cerevisiae deletion strains, locus YNL224C, strain SQS1, stronger effect = lower value 1.01 | S. cerevisiae deletion strains, locus YNL233W, strain BNI4, stronger effect = lower value 1.01 | S. cerevisiae deletion strains, locus YNL248C, strain rpa49, stronger effect = lower value 1.03 | S. cerevisiae deletion strains, locus YNL250W, strain rad50, stronger effect = lower value 1.01 | S. cerevisiae deletion strains, locus YNL271C, strain bni1, stronger effect = lower value 1.01 | S. cerevisiae deletion strains, locus YNL298W, strain CLA4, stronger effect = lower value 1.02 | S. cerevisiae deletion strains, locus YNL307C, strain MCK1, stronger effect = lower value 1.03 | S. cerevisiae deletion strains, locus YNL322C, strain KRE1 (second series), stronger effect = lower value 1.02 | S. cerevisiae deletion strains, locus YNL322C, strain KRE1, stronger effect = lower value 1.01 | S. cerevisiae deletion strains, locus YNR049C, strain mso1, stronger effect = lower value 1 | S. cerevisiae deletion strains, locus YNR052C, strain pop2, stronger effect = lower value 1.03 | S. cerevisiae deletion strains, locus YOL006C, strain TOP1, stronger effect = lower value 1.05 | S. cerevisiae deletion strains, locus YOL012C, strain htz1 0.832 | S. cerevisiae deletion strains, locus YOL147C, strain pex11, stronger effect = lower value 1.04 | S. cerevisiae deletion strains, locus YOR001W, strain rrp6, stronger effect = lower value 1.02 | S. cerevisiae deletion strains, locus YOR061W, strain CKA2, stronger effect = lower value 1.01 | S. cerevisiae deletion strains, locus YOR069W, strain VPS5, stronger effect = lower value 1.01 | S. cerevisiae deletion strains, locus YOR070C, strain gyp1, stronger effect = lower value 1.02 | S. cerevisiae deletion strains, locus YOR080W, strain dia2, stronger effect = lower value 1.01 | S. cerevisiae deletion strains, locus YOR083W, strain WHI5 (second series), stronger effect = lower value 0.986 | S. cerevisiae deletion strains, locus YOR083W, strain WHI5, stronger effect = lower value 0.967 | S. cerevisiae deletion strains, locus YOR106W, strain vam3, stronger effect = lower value 1.02 | S. cerevisiae deletion strains, locus YOR136W, strain idh2, stronger effect = lower value 1.01 | S. cerevisiae deletion strains, locus YOR144C, strain elg1, stronger effect = lower value 1.02 | S. cerevisiae deletion strains, locus YOR184W, strain ser1, stronger effect = lower value 1.01 | S. cerevisiae deletion strains, locus YOR231W, strain MKK1, stronger effect = lower value 0.983 | S. cerevisiae deletion strains, locus YOR265W, strain rbl2, stronger effect = lower value 1.01 | S. cerevisiae deletion strains, locus YOR270C, strain vph1, stronger effect = lower value 1.06 | S. cerevisiae deletion strains, locus YOR290C, strain snf2, stronger effect = lower value 1.02 | S. cerevisiae deletion strains, locus YOR316C, strain cot1, stronger effect = lower value 1.02 | S. cerevisiae deletion strains, locus YPL051W, strain arl3, stronger effect = lower value 1.01 | S. cerevisiae deletion strains, locus YPL055C, strain LGE1, stronger effect = lower value 1.01 | S. cerevisiae deletion strains, locus YPL078C, strain atp4, stronger effect = lower value 1.02 | S. cerevisiae deletion strains, locus YPL106C, strain sse1, stronger effect = lower value 1.03 | S. cerevisiae deletion strains, locus YPL240C, strain hsp82, stronger effect = lower value 1 | S. cerevisiae deletion strains, locus YPL241C, strain CIN2, stronger effect = lower value 1.01 and 0.991 | S. cerevisiae deletion strains, locus YPL256C, strain CLN2, stronger effect = lower value 0.978 | S. cerevisiae deletion strains, locus YPR119W, strain clb2, stronger effect = lower value 1.01 | S. cerevisiae deletion strains, locus YPR141C, strain kar3, stronger effect = lower value 1.02 | S. cerevisiae deletion strains, locus YPR163C, strain tif3, stronger effect = lower value 1.03 | S. cerevisiae deletion strains, locus YPR167C, strain met16, stronger effect = lower value 1.02 | S. cerevisiae deletion strains, strain wtn01, stronger effect = lower value 1.01 | S. cerevisiae strains, strain wild type, stronger effect = lower value 1.01
